Results taken from publication PMC10812921, “Transcriptional Coactivator BOB1 (OBF1, OCA-B) Modulates the Specificity of DNA Recognition by the POU-Domain Factors OCT1 and OCT2 in a Monomeric Configuration”.

What follows are sequences tested against POU1 (OCT1 POU domain);BOB1 (OBF1, OCA-B) (human;human, UniProt P14859;Q16633 260-458;1-256, |) (assay: EMSA-SELEX-seq; with BOB1 (ternary complex band); 20 mM Tris-HCl pH 7.6, 140 mM NaCl, 10% glycerol, 0.5 mM EDTA, 0.05% Triton X-100, 0.1 mg/mL BSA, 0.1 mg/mL poly(dI-dC), 5 mM DTT, room temperature, 20 min; high values mean tight binding). Details: protein: recombinant;recombinant; copies: 1;1; dsDNA, one strand shown.
In short: (§1)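 With or without 28 ng coactivator protein, 30 ng of tagged POU-domain protein was combined with 300 ng of a PCR-amplified double-stranded random 35-nt library in 20 μL Tris–HCl pH 7.6 binding buffer for 20 min at RT. The protein came from E. coli BL21 and had been purified under denaturing conditions and renatured. Four rounds of cutting complex bands from native 6% PAGE, elution and PCR amplification preceded Illumina sequencing. The binding preference figure is the percentage of sequenced 8-mers matching a motif pattern.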

Row | Sequence | binding signal
1 | AGCGGAAC | 0.0129 % of ANNNNAAN 8-mers
2 | ATGTTAAC | 0.0578 % of ANNNNAAN 8-mers
3 | AGTGTAAA | 0.0687 % of ANNNNAAN 8-mers
4 | AGCTGAAA | 0.0261 % of ANNNNAAN 8-mers
5 | AATCGAAC | 0.0347 % of ANNNNAAN 8-mers
6 | AGCTAAAT | 0.0738 % of ANNNNAAN 8-mers
7 | AGACTAAC | 0.0156 % of ANNNNAAN 8-mers
8 | AAAGCAAT | 0.0652 % of ANNNNAAN 8-mers
9 | ATTCAAAG | 0.314 % of ANNNNAAN 8-mers
10 | ATGTGAAA | 0.0687 % of ANNNNAAN 8-mers
11 | AAAAAAAT | 0.152 % of ANNNNAAN 8-mers
12 | AGACTAAG | 0.03 % of ANNNNAAN 8-mers
13 | ACGTTAAC | 0.0234 % of ANNNNAAN 8-mers
14 | ATTTGAAG | 0.0909 % of ANNNNAAN 8-mers
15 | AAGCGAAT | 0.0531 % of ANNNNAAN 8-mers
16 | AGTGAAAG | 0.0624 % of ANNNNAAN 8-mers
17 | ATAGCAAA | 0.078 % of ANNNNAAN 8-mers
18 | AGATGAAG | 0.0316 % of ANNNNAAN 8-mers
19 | ATACCAAT | 0.0394 % of ANNNNAAN 8-mers
20 | AGGGTAAG | 0.0531 % of ANNNNAAN 8-mers

Row | Sequence | binding signal
21 | AATATAAA | 0.107 % of ANNNNAAN 8-mers
22 | ATCCCAAC | 0.0172 % of ANNNNAAN 8-mers
23 | AGAGCAAA | 0.0433 % of ANNNNAAN 8-mers
24 | ACGTCAAC | 0.0187 % of ANNNNAAN 8-mers
25 | ACGAGAAG | 0.0269 % of ANNNNAAN 8-mers
26 | AGTACAAT | 0.0386 % of ANNNNAAN 8-mers
27 | ATTTTAAA | 0.126 % of ANNNNAAN 8-mers
28 | AAACGAAA | 0.0644 % of ANNNNAAN 8-mers
29 | AATATAAT | 0.137 % of ANNNNAAN 8-mers
30 | AGTATAAA | 0.0585 % of ANNNNAAN 8-mers
31 | AATGCAAA | 2.58 % of ANNNNAAN 8-mers
32 | AGCATAAC | 0.0207 % of ANNNNAAN 8-mers
33 | ACCACAAT | 0.0199 % of ANNNNAAN 8-mers
34 | ACCGAAAA | 0.0226 % of ANNNNAAN 8-mers
35 | AAGTAAAA | 0.132 % of ANNNNAAN 8-mers
36 | AACCAAAC | 0.0437 % of ANNNNAAN 8-mers
37 | ACTGAAAA | 0.0328 % of ANNNNAAN 8-mers
38 | AGCCAAAG | 0.0363 % of ANNNNAAN 8-mers
39 | AAATCAAG | 0.132 % of ANNNNAAN 8-mers

These sequences were tested against T1, POU2 (OCT2 POU domain);BOB1 (OBF1, OCA-B) (human;human, UniProt P09086;Q16633 175-386;1-256, |) in the same assay as above. Details: protein: recombinant;recombinant; copies: 1;1; dsDNA, one strand shown.
T1 sequence 1: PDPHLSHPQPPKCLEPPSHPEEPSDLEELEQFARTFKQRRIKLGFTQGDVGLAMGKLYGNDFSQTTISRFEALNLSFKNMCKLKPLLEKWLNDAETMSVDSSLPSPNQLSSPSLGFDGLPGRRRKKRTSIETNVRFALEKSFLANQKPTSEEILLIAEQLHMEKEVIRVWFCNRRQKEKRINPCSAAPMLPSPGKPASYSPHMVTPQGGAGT
T1 sequence 2: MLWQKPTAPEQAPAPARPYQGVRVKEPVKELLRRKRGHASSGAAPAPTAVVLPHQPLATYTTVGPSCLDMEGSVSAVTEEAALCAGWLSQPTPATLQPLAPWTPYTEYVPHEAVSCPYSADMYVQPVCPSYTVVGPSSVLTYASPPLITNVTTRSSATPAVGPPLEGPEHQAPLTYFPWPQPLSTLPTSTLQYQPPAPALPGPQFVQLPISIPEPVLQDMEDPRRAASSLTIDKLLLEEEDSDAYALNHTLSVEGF
In short: as §1

Row | Sequence | binding signal
40 | AGCGGAAC | 0.0157 % of ANNNNAAN 8-mers
41 | ATGTTAAC | 0.0586 % of ANNNNAAN 8-mers
42 | AGTGTAAA | 0.052 % of ANNNNAAN 8-mers
43 | AGCTGAAA | 0.0239 % of ANNNNAAN 8-mers
44 | AATCGAAC | 0.0512 % of ANNNNAAN 8-mers
45 | AGCTAAAT | 0.0479 % of ANNNNAAN 8-mers
46 | AGACTAAC | 0.0198 % of ANNNNAAN 8-mers
47 | AAAGCAAT | 0.0371 % of ANNNNAAN 8-mers
48 | ATTCAAAG | 0.242 % of ANNNNAAN 8-mers
49 | ATGTGAAA | 0.0718 % of ANNNNAAN 8-mers
50 | AAAAAAAT | 0.12 % of ANNNNAAN 8-mers
51 | AGACTAAG | 0.0314 % of ANNNNAAN 8-mers
52 | ACGTTAAC | 0.0289 % of ANNNNAAN 8-mers
53 | ATTTGAAG | 0.0545 % of ANNNNAAN 8-mers
54 | AAGCGAAT | 0.0429 % of ANNNNAAN 8-mers
55 | AGTGAAAG | 0.0504 % of ANNNNAAN 8-mers
56 | ATAGCAAA | 0.0454 % of ANNNNAAN 8-mers
57 | AGATGAAG | 0.0297 % of ANNNNAAN 8-mers
58 | ATACCAAT | 0.0471 % of ANNNNAAN 8-mers
59 | AGGGTAAG | 0.0776 % of ANNNNAAN 8-mers

Row | Sequence | binding signal
60 | AATATAAA | 0.101 % of ANNNNAAN 8-mers
61 | ATCCCAAC | 0.014 % of ANNNNAAN 8-mers
62 | AGAGCAAA | 0.0413 % of ANNNNAAN 8-mers
63 | ACGTCAAC | 0.0165 % of ANNNNAAN 8-mers
64 | ACGAGAAG | 0.0347 % of ANNNNAAN 8-mers
65 | AGTACAAT | 0.0462 % of ANNNNAAN 8-mers
66 | ATTTTAAA | 0.103 % of ANNNNAAN 8-mers
67 | AAACGAAA | 0.052 % of ANNNNAAN 8-mers
68 | AATATAAT | 0.133 % of ANNNNAAN 8-mers
69 | AGTATAAA | 0.0479 % of ANNNNAAN 8-mers
70 | AATGCAAA | 3.21 % of ANNNNAAN 8-mers
71 | AGCATAAC | 0.038 % of ANNNNAAN 8-mers
72 | ACCACAAT | 0.0215 % of ANNNNAAN 8-mers
73 | ACCGAAAA | 0.0165 % of ANNNNAAN 8-mers
74 | AAGTAAAA | 0.0693 % of ANNNNAAN 8-mers
75 | AACCAAAC | 0.0239 % of ANNNNAAN 8-mers
76 | ACTGAAAA | 0.0363 % of ANNNNAAN 8-mers
77 | AGCCAAAG | 0.019 % of ANNNNAAN 8-mers
78 | AAATCAAG | 0.128 % of ANNNNAAN 8-mers
